In the library only some 8.5% were active in any assay of this set; here they are far more common.
RGS12 GoLoco inh – qHTS Assay for Inhibitors of RGS12 GoLoco Motif Activity (Red Fluorophore); Guanine nucleotide-binding protein G(i) subunit alpha-1 (Homo sapiens), P63096; Gai1:RGS12 GoLoco peptide FP, rhodamine, 10 min; Potency, µM (top dose mostly 61.6 µM), without a hit: at the top dose activity, negative = inhibition, usual class: inhibitors; 230,000 tested, 0.44% active; AID 880, 2007; active = well fitted inhibition curve with a large enough effect, not every such curve was filed as active; inactive = no such curve, though single readings can be large or run the other way; note: potency is the fitted concentration of half-maximal effect; nearly all actives have a fitted effect of over 30% in size
Coupling enz – qHTS Assay for Inhibitors of Fructose-1,6-bisphosphate Aldolase from Giardia Lamblia: Coupling assay counterscreen; coupling enzyme system counterscreen, AmpLite Red fluorescence; 290,000 tested, 0.67% active; activity change, negative = inhibition, % at 58.2 µM, hits read low; in the data active = activity change below about -30%
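Coupling enzymes only (glyceraldehyde-3-phosphate) + compound, at 57.5 uM final, 10 min RT; add substrate/coupling/AmpLite Red mix, 20 min RT; fluorescence ex 525/em 598 nm. Actives flag coupling-system interference.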
KDM4E inh – qHTS Assay for Inhibitors of Human Jumonji Domain Containing 2E (JMJD2E); Lysine-specific demethylase 4E (Homo sapiens), B2RXH2; 230,000 tested, 1.6% active; JMJD2E catalytic domain, FDH-coupled NADH fluorescence (FDH is formaldehyde dehydrogenase); AID 2147, 2009; Potency, µM (titrated, usually from 57.1 µM), for inactives: at the highest dose activity change, negative = inhibition, actives largely listed as inhibitors; active = well fitted inhibition curve with a large enough effect, not every such curve was filed as active; inconclusive = small, poorly fitted or top-dose-only effect, or another doubt; inactive = no such curve, though single readings can be large or run the other way;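 note: potency is the fitted concentration of half-maximal effect; 0% = wells with enzyme and -100% = buffer wells without enzyme; nearly all actives have a fitted effect of over 50% in size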
Target sequence (B2RXH2 1-337 limits assumed): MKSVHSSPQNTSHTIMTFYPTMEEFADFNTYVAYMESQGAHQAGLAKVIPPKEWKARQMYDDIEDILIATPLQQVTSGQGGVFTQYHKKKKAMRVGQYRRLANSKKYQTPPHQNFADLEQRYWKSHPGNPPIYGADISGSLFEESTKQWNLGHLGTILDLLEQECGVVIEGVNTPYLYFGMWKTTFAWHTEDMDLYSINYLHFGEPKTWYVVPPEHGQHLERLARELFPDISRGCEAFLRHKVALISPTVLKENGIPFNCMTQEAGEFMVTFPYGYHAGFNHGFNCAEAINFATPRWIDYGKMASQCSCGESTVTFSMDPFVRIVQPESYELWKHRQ
Sfp inh – qHTS Assay for Inhibitors of Bacillus subtilis Sfp phosphopantetheinyl transferase (PPTase) | Biochemical Sfp PPTase activity, qHTS | AID 1490, 2009 | 310,000 tested, 3.5% active | Potency, µM, for inactives: largest response in the series, negative = inhibition, usual class: inhibitors;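 note: the enzyme is Sfp with the accession as filed and its product quenches rhodamine fluorescence; potency is the fitted concentration of half-maximal effect; 0% = enzyme reaction without inhibitor and -100% = no enzyme wells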
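Buffer: 50 mM Hepes-Na pH 7.6, 10 mM MgCl2, 0.01% Nonidet P-40, 0.01% BSA. Enzyme 15 nM, pre-exposed to compound 15 min; substrates then added and fluorescence change tracked over 30 min.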
ALDH1A1 inh – qHTS Assay for Inhibitors of Aldehyde Dehydrogenase 1 (ALDH1A1); Aldehyde dehydrogenase 1A1 (Homo sapiens), P00352; Purified ALDH1A1, NADH fluorescence, propionaldehyde substrate; Potency, µM (top dose mostly 75.3 µM), without a hit: at the highest dose activity, negative = inhibition, most hits filed as inhibitors; 220,000 tested, 7.3% active; active = well fitted inhibition curve with a large enough effect, not every such curve was filed as active; inconclusive = small, poorly fitted or top-dose-only effect, or another doubt; inactive = no such curve, though single readings can be large or run the other way;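 note: potency is the fitted concentration of half-maximal effect; plate controls were no enzyme wells and a reference inhibitor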
NPSR antag – qHTS Assay for Antagonists of the Neuropeptide S Receptor: cAMP Signal Transduction. Potency, µM (doses to about 38.3 µM), inactives show at the highest dose activity change, negative = inhibition, most hits filed as inhibitors. Q6W5P4. CHO-NPSR cells, cAMP TR-FRET, antagonist mode. AID 1461, 2008. 220,000 tested, 1% active; note: potency is the fitted concentration of half-maximal effect; nearly all actives have a fitted effect of over 50% in size
Target sequence (Q6W5P4 whole entry, looked up): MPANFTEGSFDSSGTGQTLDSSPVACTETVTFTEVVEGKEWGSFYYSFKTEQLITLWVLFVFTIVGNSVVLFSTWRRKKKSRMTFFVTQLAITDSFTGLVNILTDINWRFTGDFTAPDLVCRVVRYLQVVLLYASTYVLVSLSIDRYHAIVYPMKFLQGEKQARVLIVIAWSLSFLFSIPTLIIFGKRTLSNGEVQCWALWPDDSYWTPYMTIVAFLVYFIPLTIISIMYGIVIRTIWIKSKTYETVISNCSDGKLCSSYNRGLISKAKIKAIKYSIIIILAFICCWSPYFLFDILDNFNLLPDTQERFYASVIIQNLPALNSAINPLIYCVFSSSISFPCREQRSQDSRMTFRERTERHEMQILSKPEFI
* hit, by the source's call; ? = inconclusive; · = no result given; ! = a repeat was not active; [ ] = dose if it differs, or a comment. Unless noted, calls come from the whole dose curve; as a rule, active = well fitted curve in the direction sought with a large enough effect; inconclusive = small, poorly fitted or top-dose-only effect, or another doubt; inactive = no such curve, though single readings can be large; an effect the other way counts as inactive or inconclusive. Unless noted, % is set by controls: 0 for no effect and ±100 for the full control effect.

SMILES	RGS12 GoLoco inh	Coupling enz	KDM4E inh	Sfp inh	ALDH1A1 inh	NPSR antag
Cc1cc(C=O)c(C)n1-c1ccc(Cl)c(C(=O)O)c1	3.1%	4.0	-21.2%	-9.0%	?	8.3%
O=C(CSc1nc2ccccc2c(=O)[nH]1)Nc1ccc(S(=O)(=O)N2CCCC2)cc1	-0.3%	1.4	-3.7%	15.3%	2.24µM*	-16.9%[46.1 µM]
COc1ccc(CNC(=O)Cn2c(=O)n(CC(=O)N3CCCCC3)c(=O)c3sccc32)cc1	·	·	·	11.1%	·	·
CCOC(=O)C1(Cc2ccccc2)CCCN(S(=O)(=O)N(C)C)C1 (stereo unspecified)	·	-0.6	·	21.1%	·	·
Cc1cccc2cc(C(c3nnnn3CC3CCCO3)N3CCCC4(CCCCC4)C3)c(=O)[nH]c12 (stereo unspecified)	6.4%	0.4	-4.6%	21.0%	?	-23.8%[46.1 µM]
CC(=O)Nc1ccc(C(=O)N2CCCc3ccccc32)cc1	·	1.4	·	10.6%	·	·
Cc1ccc(COc2ccccc2C(=S)N2CCCC2)cc1	4.8%	-0.2	-6.3%	25.1µM*	25.1µM*	-26.4%
O=C1Nc2ccccc2/C1=N\N=C\C1=C(N2CCOCC2)C(=C\c2ccccc2)/CC1	14.8%	-4.1	2.3%	31.6µM*	10µM*	?
COc1ccccc1NC(=O)CSc1nnc(C)s1	·	-1.3	·	17.6%	·	·
Cc1cc(C)cc(OCC(=O)Nc2ccncc2)c1	·	2.5	·	14.7%	·	·
C#CCOC(=O)Nc1cc(C)n(-c2ccccc2)n1	6.6%	4.5	6.5%	13.6%	-3.1%	-12.0%
O=C(NC1(C(F)(F)F)NC(=O)N(Cc2ccco2)C1=O)c1cccs1 (stereo unspecified)	2.7%	1.0	-7.8%	35.5µM*	-12.9%	-13.5%[46.1 µM]
CC(=O)NC(c1ccc(C)cc1)c1cc(Cl)c2cccnc2c1O (stereo unspecified)	·	1.4	·	11.2%	·	·
COc1cccc(CN2CCC(N(CCc3ccccc3)Cc3ccccc3)CC2)c1OC	-10.0%	0.5	?	39.8µM*	?	-40.2%
CCOc1ccc(CCNC(=O)CN2C(=O)CCSc3ccccc32)cc1	·	1.1	·	14.6%	·	·
Cc1cccc2c1N(C)C(=O)C2=O	2.1%	-6.6	-2.8%	-1.0%	1.78µM*	24.6%
Cc1cc(C)n(C(=O)N(c2ccccc2)c2ccccc2)n1	·	-0.5	·	3.7%	·	·
Cc1cc(N)ccc1N1CCCC1	14.1µM*	-23.0	-28.4%	14.1µM*	25.1µM*	-23.7%[46.1 µM]
COc1cc(NC(=O)C2CC(c3c(F)cccc3Cl)=NO2)cc(OC)c1OC (stereo unspecified)	·	-0.4	·	3.3%	·	·
CCOCC(=O)N1CCN(c2cccc(Cl)c2)CC1	38.0%	0.4	-0.8%	9.4%	3.16µM*	0.3%
NC(=S)c1ncc(C(F)(F)F)cc1Cl	13.0%	-4.1	-6.2%	-12.2%	28.2µM*	-13.7%
CCc1cc2ccc(C)cc2nc1SCC(=O)c1ccc(NC(C)=O)cc1	-6.6%	1.8	2.8%	6.0%	25.1µM*	?
O=C(NCc1ccccc1Br)c1ccc2c(c1)OCCO2	·	0.8	·	10.5%	·	·
Cc1ccc(Sc2cc(NCCCO)c([N+](=O)[O-])c3nonc23)cc1	-11.5%	-22.7	-29.0%	-24.1%	·	-25.6%
COc1ccc(-c2csc3ncn(-c4ccccc4)c(=O)c23)cc1OC	5.5%	3.3	-0.8%	-3.8%	7.94µM*	15.0%
SMILES	RGS12 GoLoco inh	Coupling enz	KDM4E inh	Sfp inh	ALDH1A1 inh	NPSR antag
CCCCn1c(SCC(=O)Nc2cccc(OC)c2)nc2ccc(N3CCOCC3)cc2c1=O	7.9%	-32.5*	?	-23.6%	?	?
CCOCC(=O)Nc1nc2ccc(C)cc2s1	8.8%	-2.1	-1.5%	7.6%	12.6µM*	-1.7%[46.1 µM]
COc1ccc(S(=O)(=O)Nc2cc3c(C(C)=O)c(C)oc3c3ccccc23)cc1	-0.5%	-27.3	2.9%	44.7µM*	?	12.9%[46.1 µM]
COc1ccc(OCC(=O)NNC(=S)NC(=O)c2ccc(Br)o2)cc1	·	·	·	2.6%	·	·
COc1nc(-c2cccs2)cc(-c2ccc(C)cc2)c1C#N	1.4%	-8.3	?	14.2%	?	?
COc1ccc(S(=O)(=O)Nc2nnc(C(C)(C)C)s2)cc1	0.5%	2.4	10.1%	17.8µM*	10µM*	-23.6%[46.1 µM]
Cc1ccc(-c2c(C(=O)NCc3ccc(F)cc3)oc(=O)c3ccccc23)cc1	3.9%	1.1	-16.1%	-4.8%	7.08µM*	-35.5%
S=c1[nH]nc(-c2ccccc2)c2ccccc12	9.8%	-1.0	-1.5%	14.8%	8.91µM*	-18.9%
COc1ccc2cc(CCNS(=O)(=O)c3c(C)cc(C)cc3C)c(=O)[nH]c2c1	·	-0.2	·	10.0%	·	·
CCn1c(SCC(=O)NCCc2ccccc2)nc2sc3c(c2c1=O)CCN(C)C3	7.3%	-0.1	?	4.5%	?	0.5%
CC(O)CNc1ccc(-c2nn(C)c(=O)c3ccccc23)cc1[N+](=O)[O-] (stereo unspecified)	52.2%	7.4	11.0%	-14.0%	7.94µM*	-10.0%
Cc1ccc(-c2nc3ccccn3c2Nc2ccccc2)o1	-3.5%	0.3	?	20µM*	?	-7.0%
CC(C(=O)NC1CCCC1)N1CCN(Cc2ccccc2)CC1 (stereo unspecified)	1.7%	0.5	-15.4%	12.4%	3.55µM*	13.6%
COc1ccc(NC(=O)CSc2nnc(-c3ccccc3C)n2N)cc1	0.3%	3.1	2.0%	-13.8%	12.6µM*	4.1%[46.1 µM]
Cc1ccc2c(CC(=O)NC3CCS(=O)(=O)C3)coc2c1C (stereo unspecified)	·	4.9	·	6.4%	·	·
Cn1c(=O)[nH]c(=O)c2c1nc(SCC(O)CO)n2Cc1ccccc1Cl (stereo unspecified)	5.3%	0.2	0.0%	11.5%	14.1µM*	0.9%[46.1 µM]
COc1cc(OC)c(C(=O)NCc2cccnc2)cc1OC	2.3%	-0.5	-23.5%	19.6%	-4.0%	17.3%
COc1ccccc1N1CCN(/N=C/C=C\c2ccco2)CC1	-6.1%	-3.4	-4.4%	79.4µM*	?	-13.0%[46.1 µM]
c1ccc(-c2nnc3sc(-c4csc5c4CCCC5)nn23)cc1	2.5%	-1.3	-6.1%	6.31µM*	7.94µM*	10µM*
CCCC[C@H]1C2=C3[C@@H](CC(C(=O)OC)=C[C@@H](C(=O)OC)[C@H]3C(C)(C)C2=O)n2c(=O)n(C)c(=O)n21	·	0.4	·	-2.6%	·	·
